Measured values from PubChem BioAssay (NCI).
The panel holds about 79,000 compounds, 15% with a hit somewhere; the sample as a whole holds those more often. Unmarked numbers belong to inactive results. Activity calls are given as the source filed them. Rule as the data show it: active = growth inhibition above about 70%; inactive = the rest.

Columns and labels:
[1] = NCI Yeast Anticancer Drug Screen. Data for the rad50 strain (AID 155);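 also: 0% = growth of vehicle-only cultures of the same strain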; conditions: S. cerevisiae rad50 strain growth inhibition, stronger effect = higher value
In short: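 Genetically altered yeast (DNA repair pathway); compound treatment; growth inhibition vs vehicle ctrl.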

[2] = NCI Yeast Anticancer Drug Screen. Data for the mec2-1 strain (AID 157); conditions: S. cerevisiae mec2-1 strain, stronger effect = higher value
In short: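 Using mec2-1 yeast: add compound, measure growth, express inhibition versus vehicle-treated cultures.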

[3] = NCI Yeast Anticancer Drug Screen. Data for the sgs1 mgt1 strain (AID 161);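 also: 0% = growth of cultures given vehicle only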; conditions: S. cerevisiae sgs1 mgt1 strain, stronger effect = higher value
In short: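 Percent growth inhibition was derived by comparing compound-exposed mutant yeast with vehicle-exposed cultures. The strain carries alterations in DNA damage repair.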

[4] = NCI Yeast Anticancer Drug Screen. Data for the cln2 rad14 strain (AID 165);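 also: 0% = growth equal to vehicle treated cultures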; conditions: S. cerevisiae cln2 rad14 strain, stronger effect = higher value
In short: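 Yeast strain cln2 rad14, bearing defects in cell cycle control and DNA repair, serves as the test system; values reflect growth inhibition compared with vehicle.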

[5] = NCI Yeast Anticancer Drug Screen. Data for the bub3 strain (AID 167); conditions: S. cerevisiae bub3 mutant strain, stronger effect = higher value
In short: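 Yeast carrying a defined mutation is treated with each compound, and growth is compared with that of vehicle-exposed cells to give inhibition.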

[6] = NCI Yeast Anticancer Drug Screen. Data for the mlh1 rad18 strain (AID 175); conditions: S. cerevisiae mlh1 rad18 strain growth inhibition, stronger effect = higher value
In short: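 Steps: expose repair-defective yeast to compound; measure growth; express inhibition against vehicle-treated controls.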

[7] = at 5.0 µM (retest, dose inferred, filed as 0.5)
[8] = at 50.0 µM (retest, dose inferred, filed as 5.0)

SMILES	growth inhibition [1, 7]	growth inhibition [1, 8]	growth inhibition ([1]; at 50.0 µM)	growth inhibition [2, 7]	growth inhibition [2, 8]	growth inhibition ([2]; at 50.0 µM)	growth inhibition [3, 7]	growth inhibition [3, 8]	growth inhibition ([3]; at 50.0 µM)	growth inhibition [4, 7]	growth inhibition [4, 8]	growth inhibition ([4]; at 50.0 µM)	growth inhibition [5, 7]	growth inhibition [5, 8]	growth inhibition ([5]; at 50.0 µM)	growth inhibition [6, 7]	growth inhibition [6, 8]	growth inhibition ([6]; at 50.0 µM)
CCCCCCCC[N+](C)(CCCCCCCC)CCCCCCCC	51%	95% (active)	90.5% (active)	47%	91% (active)	92.2% (active)	98% (active)	97% (active)	93% (active)	71% (active)	98% (active)	91.7% (active)	96% (active)	96% (active)	91.7% (active)	41%	98% (active)	91.2% (active)
N#C/C(=C\c1cc(Cl)cc(Cl)c1O)C(/C(C#N)=C/c1cc(Cl)cc(Cl)c1O)c1ccc2c(c1)OCO2 (configuration not stated)	64%	98% (active)	90.8% (active)	48%	99% (active)	93.5% (active)	75% (active)	100% (active)	93.2% (active)	44%	97% (active)	91.8% (active)	74% (active)	99% (active)	92.1% (active)	80% (active)	99% (active)	90.8% (active)
CCCCc1c2c(nc3c1CC/C(=C\c1ccc([N+](=O)[O-])cc1)C3=O)CCCC2	92% (active)	92% (active)	88.5% (active)	97% (active)	94% (active)	92.6% (active)	38%	92% (active)	89.8% (active)	97% (active)	93% (active)	88.1% (active)	98% (active)	91% (active)	88.5% (active)	96% (active)	88% (active)	89.6% (active)
Clc1ccc(CN2CCN(Cc3ccc(Cl)cc3)C2c2ccc(Cl)cc2)cc1	17%	66%	21.9%	4%	58%	34.5%	40%	92% (active)	53.5%	26%	55%	69.4%	33%	83% (active)	28.1%	28%	77% (active)	27.2%
CC(=O)OC1CCC(C(C)(C)C)C(C)C1 (configuration not stated)	3%	43%	11.4%	5%	70% (active)	45.5%	6%	42%	43.4%	2%	68%	9.55%	-4%	67%	32.9%	3%	47%	29.5%
CC(C)(C)c1cc(C(P(=O)(c2ccccc2)c2ccccc2)P(=O)(c2ccccc2)c2ccccc2)cc(C(C)(C)C)c1O	3%	96% (active)	97.9% (active)	-5%	92% (active)	93.7% (active)	-8%	97% (active)	98.1% (active)	2%	88% (active)	94.7% (active)	-4%	93% (active)	96.3% (active)	-3%	92% (active)	96.7% (active)
O=C1C2C3C=CC(C2C(=O)N1CN1CCOCC1)C1C2C(=O)N(CN4CCOCC4)C(=O)C2C31 (configuration not stated)	-6%	-10%	1.85%	11%	3%	10.2%	-4%	-25%	-1.35%	-26%	-7%	39%	1%	-9%	-17.8%	-31%	-12%	0.8%
Cc1ccc[n+](CC(=O)C2CCC3CC4CCCCC4CC3C2)c1 (configuration not stated)	-2%	38%	22.4%	-1%	34%	17.7%	-27%	19%	37.4%	0%	31%	-3.75%	1%	29%	18.8%	-2%	43%	59%
O=[N+]([O-])c1ccc2c(c1)/C(=C/c1ccc(O)cc1)c1ccccc1-2	9%	86% (active)	88.3% (active)	1%	82% (active)	88.8% (active)	2%	82% (active)	91.3% (active)	-2%	84% (active)	86.8% (active)	-2%	85% (active)	88.6% (active)	6%	83% (active)	88.8% (active)
Cn1c(-c2ccc(/C=N/NC(=S)N/N=C/c3ccc(-c4c[n+]5ccsc5n4C)cc3)cc2)c[n+]2ccsc12	72% (active)	95% (active)	88.6% (active)	66%	98% (active)	91.2% (active)	73% (active)	98% (active)	91.4% (active)	34%	91% (active)	86.4% (active)	60%	89% (active)	90.3% (active)	72% (active)	97% (active)	88% (active)
C/C=C\C(/C=C/C)(C(=O)OCCN(C)C)C(/C=C\C)(/C=C/C)C(=O)OCCN(C)C (configuration not stated)	5%	97% (active)	98% (active)	2%	97% (active)	96.8% (active)	5%	96% (active)	95.8% (active)	2%	97% (active)	96.5% (active)	2%	95% (active)	95.4% (active)	3%	97% (active)	97% (active)
Cc1ccc(NC(=O)COC(=O)c2cccc3c(=O)c4ccccc4[nH]c23)cc1	51%	89% (active)	74.8% (active)	27%	80% (active)	43.3%	40%	89% (active)	29.6%	21%	69%	61.6%	42%	81% (active)	72% (active)	49%	94% (active)	49.5%
CCCCNC(=S)N/N=C/c1cccc(C)n1	-3%	98% (active)	1.35%	-8%	98% (active)	32.5%	-16%	98% (active)	59.2%	-11%	99% (active)	17.4%	-27%	97% (active)	42.5%	8%	99% (active)	-11.1%
Cc1ccc2c(C3Cc4ccccc4N3C(=O)/C=C\C(=O)O)c(C)[nH]c2c1 (configuration not stated)	23%	85% (active)	87.5% (active)	24%	91% (active)	88.7% (active)	37%	89% (active)	92.7% (active)	27%	82% (active)	90.1% (active)	35%	90% (active)	90.6% (active)	39%	95% (active)	89.1% (active)
Cc1cc(N2C(=O)CCSC2=S)ccc1Cl	88% (active)	28%	90.9% (active)	7%	27%	88.8% (active)	48%	43%	90.6% (active)	47%	43%	54.5%	45%	71% (active)	86% (active)	82% (active)	18%	87.5% (active)
CC(N)C1C(C)CC2C3CC=C4CC(O)CCC4(C)C3CCC21C (configuration not stated)	50%	85% (active)	4.45%	35%	74% (active)	25.1%	83% (active)	-19%	74% (active)	49%	86% (active)	8.3%	52%	85% (active)	84.1% (active)	57%	86% (active)	53.2%
CS/C(=N\C(=S)N(C)C)N(c1ccccc1)c1nc(=[N+](C)C)ss1	27%	98% (active)	98.5% (active)	13%	67%	99.5% (active)	38%	98% (active)	97.9% (active)	1%	99% (active)	86.1% (active)	27%	97% (active)	98.8% (active)	22%	98% (active)	98.7% (active)
CC1=C(C(=O)OCCO[N+](=O)[O-])C(c2cccc([N+](=O)[O-])c2)C(C(=O)OC(C)C)=C(C)N1 (configuration not stated)	13%	91% (active)	79.2% (active)	10%	92% (active)	83% (active)	-22%	91% (active)	87.5% (active)	-3%	87% (active)	81.5% (active)	-3%	88% (active)	85.3% (active)	12%	95% (active)	71% (active)
CCOC(=O)CSC(=S)N1CCOCC1	-3%	-2%	37%	-2%	-10%	-9.1%	-4%	-6%	-10.6%	-5%	-9%	-32.2%	-1%	-6%	-3.9%	-2%	0%	-29.2%
